The results in this text go back to PubChem BioAssay (NCI).

This is part of a sample that, as a whole, favours compounds with a hit. Of some 83,000 tested, about 20% had one in any assay.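 48-hour exposure, single concentration, 96-well plates; percent growth endpoint where 0 means no net growth. Active: below 10.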 A number with no mark means an inactive call. Active and inactive are the calls of the source.

For this test, the system named is HL-60(TB) leukemia. Nature of the test: NCI-60 one-dose screen, 48 h (100 = growth as untreated, 0 = no growth, -100 = all killed). To be noted: 10 µM unless noted.
On to `NC(=S)N/N=C/c1ccc(OC(=O)COc2ccc(Cl)cc2)cn1`, for which the growth is 19.3%.
For `C=C1CCC2C(C)(COC(=O)CC)C(OC(=O)CC)CCC2(C)C1C/C=C1/C(=O)OCC1OC(=O)CC` (stereo not drawn) the value was -43.8% (active); for `FC(F)(F)c1[nH]ncc1-c1nc2ccc3[nH]ncc3c2c2c1CCCC2`, -32.3% (active).
